Records with an inconclusive call do not appear. Activity calls are given as the source filed them. Calls come from the whole dose curve; as a rule, active = well fitted inhibition curve with a large enough effect; inconclusive = small, poorly fitted or top-dose-only effect; inactive = flat fitted curve, though single readings scatter.
Legend:
[1] = tested on: P93_24; test: qHTS profiling for inhibitors of Plasmodium falciparum proliferation (AID 504749);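 note: 0% = DMSO vehicle and full inhibition = artemisinin control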; conditions: P. falciparum in erythrocytes, SYBR Green DNA, 72 h; series mostly up to 28.7 µM
Outline: (§1)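 SYBR Green fluorescence of parasite DNA, read after lysis and overnight dark incubation, measured growth over 72 h in erythrocyte culture at 0.3% parasitemia and 2.5% hematocrit. Data normalised to DMSO and 0.29 uM artemisinin, with plate-drift correction.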

[2] = tested on: P94_40; test: as above; conditions: P. falciparum in erythrocytes, SYBR Green DNA, 72 h; series mostly up to 28.7 µM
Outline: as §1

[3] = tested on: PAD; test: as above; conditions: P. falciparum in erythrocytes, SYBR Green DNA, 72 h; series mostly up to 28.7 µM
Outline: as §1

[4] = tested on: PC15; test: as above; conditions: P. falciparum in erythrocytes, SYBR Green DNA, 72 h; series mostly up to 28.7 µM
Outline: as §1

[5] = tested on: PC26; test: as above; conditions: P. falciparum in erythrocytes, SYBR Green DNA, 72 h; series mostly up to 28.7 µM
Outline: as §1

[6] = tested on: PC49; test: as above; conditions: P. falciparum in erythrocytes, SYBR Green DNA, 72 h; series mostly up to 28.7 µM
Outline: as §1

[7] = tested on: SC27B; test: as above; conditions: P. falciparum in erythrocytes, SYBR Green DNA, 72 h; series mostly up to 28.7 µM
Outline: as §1

[8] = tested on: TAB109; test: as above; conditions: P. falciparum in erythrocytes, SYBR Green DNA, 72 h; series mostly up to 28.7 µM
Outline: as §1

[9] = tested on: TAB113; test: as above; conditions: P. falciparum in erythrocytes, SYBR Green DNA, 72 h; series mostly up to 28.7 µM
Outline: as §1

[10] = tested on: TAB165; test: as above; conditions: P. falciparum in erythrocytes, SYBR Green DNA, 72 h; series mostly up to 28.7 µM
Outline: as §1

[11] = tested on: W2; test: as above; conditions: P. falciparum in erythrocytes, SYBR Green DNA, 72 h; series mostly up to 28.7 µM
Outline: as §1

[12] = tested on: CRL-7250; test: Cytotoxic Profiling of Annotated Libraries Using Quantitative High-Throughput Screening (AID 1296008); conditions: Five cell lines viability, CellTiter-Glo ATP luminescence, 48-72 h; hits give low values; for max response: % is set by controls: 0 for no effect and ±100 for the full control effect
Outline: (§2)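 Cytotoxicity was measured as CellTiter-Glo ATP luminescence, read after 10 min at room temperature. Compound treatment of the cells lasted 48 or 72 hr at 37 degrees Celsius in a qHTS format.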

[13] = tested on: HEK293; test: as above; conditions: Five cell lines viability, CellTiter-Glo ATP luminescence, 48-72 h; hits give low values
Outline: as §2

[14] = tested on: HaCat; test: as above; conditions: Five cell lines viability, CellTiter-Glo ATP luminescence, 48-72 h; hits give low values
Outline: as §2

[15] = tested on: NIH3T3; test: as above; conditions: Five cell lines viability, CellTiter-Glo ATP luminescence, 48-72 h; hits give low values
Outline: as §2

[16] = tested on: HACAT; test: qHTS assay to identify novel small-molecules to repurpose for Merkel cell carcinoma treatment (AID 1296009); conditions: MCC and control cell lines, CellTiter-Glo viability, 72 h; at 44.8 µM (top of the series) unless noted
Outline: (§3)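 Cell viability, measured as CellTiter-Glo luminescence, was normalized between DMSO and no-cell wells. The cells had been exposed to 8- or 11-point compound dilutions for 72 hr at 37 degree celsius.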

[17] = tested on: MCC-13; test: as above; conditions: MCC and control cell lines, CellTiter-Glo viability, 72 h; series mostly up to 46 µM
Outline: as §3

[18] = tested on: MCC-26; test: as above; conditions: MCC and control cell lines, CellTiter-Glo viability, 72 h; series mostly up to 46 µM
Outline: as §3

[19] = tested on: HEK293T; test: as above; conditions: MCC and control cell lines, CellTiter-Glo viability, 72 h; at 44.8 µM (top of the series) unless noted
Outline: as §3
Note: nearly all actives have a fitted effect of over 60% in size.

Nc1ccncc1N
inactive: Potency [1] | Potency [2] | Potency [3] | Potency [4] | Potency [5] | Potency [6] | Potency [7] | Potency [8] | Potency [9] | Potency [10] | Potency [11] | max response [12] -6.31% | max response [13] -11.7% | outcome [14] | max response [15] -1.29% | outcome [16] | outcome [17] | outcome [18]

Cc1onc(-c2ccccc2)c1-c1ccc(S(N)(=O)=O)cc1
inactive: Potency [1] | Potency [2] | Potency [3] | Potency [4] | Potency [5] | Potency [6] | Potency [7] | Potency [8] | Potency [9] | Potency [10] | Potency [11] | outcome [12] | max response [13] -13.2% | outcome [14] | outcome [15] | outcome [16] | outcome [17] | outcome [18]

O=C(O)CCC(=O)O
inactive: Potency [1] | Potency [2] | Potency [3] | Potency [4] | Potency [5] | Potency [6] | Potency [7] | Potency [8] | Potency [9] | Potency [10] | Potency [11] | max response [12] 3.26% | max response [13] 3.09% | outcome [14] | max response [15] -0.925% | outcome [16] | outcome [17] | outcome [18]

NC(=O)NC1NC(=O)NC1=O (centres undefined)
inactive: outcome [12] | max response [13] -3.84% | outcome [14] | outcome [15] | outcome [16] | outcome [17] | outcome [18]

OC(CCN1CCCC1)(c1ccccc1)C1CCCCC1 (centres undefined)
inactive: max response [12] -24% | max response [13] -13.4% | max response [14] 3.13% | outcome [15] | outcome [17] | outcome [18]

C[C@]1(Cn2ccnn2)[C@H](C(=O)O)N2C(=O)C[C@H]2S1(=O)=O
inactive: max response [12] -1.81% | outcome [13] | max response [14] -19.5% | max response [15] -0.883% | outcome [19] | outcome [17] | outcome [18]

CCCNC(C)C(=O)Nc1c(C)csc1C(=O)OC (centres undefined)
inactive: outcome [12] | max response [13] -4.55% | outcome [14] | outcome [15] | outcome [16] | outcome [17] | outcome [18]

Cc1[nH]c(C)c(Cl)c(=O)c1Cl
inactive: Potency [1] | Potency [2] | Potency [3] | Potency [6] | Potency [7] | Potency [8] | Potency [9] | outcome [12] | max response [13] -10% | max response [14] -2.26% | max response [15] -10.7% | outcome [17] | outcome [18]

CCOC(=O)[C@H](CCc1ccccc1)N[C@@H](C)C(=O)N1CCC[C@H]1C(=O)O
inactive: Potency [1] | Potency [2] | Potency [3] | Potency [4] | Potency [5] | Potency [6] | Potency [7] | Potency [8] | Potency [9] | Potency [10] | Potency [11] | max response [12] 2.02% | max response [13] -1.68% | outcome [14] | outcome [15] | outcome [16] | outcome [17] | outcome [18]

O=C1CC[C@@H](C(=O)O)N1
inactive: Potency [2] | Potency [3] | Potency [4] | Potency [5] | Potency [6] | Potency [7] | Potency [8] | Potency [9] | Potency [10] | max response [12] 1.58% | outcome [13] | max response [14] 4.13% | max response [15] 0.792% | outcome [19] | outcome [17] | outcome [18]

COC(=O)N/N=C/c1c[n+]([O-])c2ccccc2[n+]1[O-]
inactive: max response [12] 4.42% | outcome [13] | max response [14] -20.3% | max response [15] -11.1% | outcome [19] | outcome [17]

CN[C@@H]1[C@H](O)[C@H](NC)[C@H]2O[C@@]3(O)C(=O)C[C@@H](C)O[C@H]3O[C@@H]2[C@H]1O
inactive: max response [12] -3.95% | max response [13] 1.03% | max response [14] 0.231% | max response [15] 2.69% | outcome [17]

COc1ccc(O)cc1
inactive: Potency [1] | Potency [2] | Potency [3] | Potency [4] | Potency [5] | Potency [6] | Potency [7] | Potency [8] | Potency [9] | Potency [10] | Potency [11] | max response [12] -3.8% | outcome [13] | max response [14] -9.9% | max response [15] -13.1% | outcome [19] | outcome [17] | outcome [18]

CCCCOC(=O)c1ccc(N)cc1
inactive: Potency [1] | Potency [2] | Potency [3] | Potency [4] | Potency [5] | Potency [6] | Potency [7] | Potency [8] | Potency [9] | Potency [10] | outcome [12] | max response [13] 4.63% | outcome [14] | max response [15] -6.66% | outcome [16] | outcome [17] | outcome [18]

Cc1ccsc1C(=CCCN1CCC[C@@H](C(=O)O)C1)c1sccc1C
inactive: Potency [1] | Potency [2] | Potency [3] | Potency [4] | Potency [5] | Potency [6] | Potency [7] | Potency [8] | Potency [9] | Potency [10] | Potency [11] | max response [12] -7.41% | outcome [13] | max response [14] 3.8% | max response [15] -5% | outcome [19] | outcome [17] | outcome [18]

COc1ccccc1OCC(O)CO (centres undefined)
inactive: outcome [12] | max response [13] -2.29% | outcome [14] | outcome [15] | outcome [16] | outcome [17] | outcome [18]

Reference: PubChem BioAssay (NCATS)
